Among the data in ChEMBL document CHEMBL1961873, “Compounds: GSK PKIS; Assays: Nanosyn kinase panel” (2012) are inhibition values, retold here.

The structures appear in SMILES notation.

The target of test [1] is Serine/threonine-protein kinase PAK 6 (Homo sapiens) (UniProt Q9NQU5). Conditions: at 1 µM.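 Further: values are mean percent inhibition of PAK6 kinase.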
In test [2] the test system is Tyrosine-protein kinase ABL1 (Homo sapiens), P00519 [E255K]. Conditions: at 0.1 µM.
The test system is the same in test [3]. To be noted: at 1 µM.
The subject of test [4] is Tyrosine-protein kinase ABL1 (Homo sapiens), P00519 [H396P]. To be noted: at 0.1 µM.
Test [5] shares this test system. To be noted: at 1 µM.
Test [6] has as its system Tyrosine-protein kinase ABL1 (Homo sapiens), P00519 [M351T]. To be noted: at 0.1 µM.
The test system is the same in test [7]. Conditions: at 1 µM.
Test [8] has as its system Tyrosine-protein kinase ABL1 (Homo sapiens), P00519 [Q252H]. Conditions: at 0.1 µM.
Test [9] has the same test system. To be noted: at 1 µM.
Test [10] has as its system Tyrosine-protein kinase ABL1 (Homo sapiens), P00519 [T315I]. To be noted: at 0.1 µM.

Sequence of Serine/threonine-protein kinase PAK 6 (Homo sapiens) (Q9NQU5 whole entry, looked up): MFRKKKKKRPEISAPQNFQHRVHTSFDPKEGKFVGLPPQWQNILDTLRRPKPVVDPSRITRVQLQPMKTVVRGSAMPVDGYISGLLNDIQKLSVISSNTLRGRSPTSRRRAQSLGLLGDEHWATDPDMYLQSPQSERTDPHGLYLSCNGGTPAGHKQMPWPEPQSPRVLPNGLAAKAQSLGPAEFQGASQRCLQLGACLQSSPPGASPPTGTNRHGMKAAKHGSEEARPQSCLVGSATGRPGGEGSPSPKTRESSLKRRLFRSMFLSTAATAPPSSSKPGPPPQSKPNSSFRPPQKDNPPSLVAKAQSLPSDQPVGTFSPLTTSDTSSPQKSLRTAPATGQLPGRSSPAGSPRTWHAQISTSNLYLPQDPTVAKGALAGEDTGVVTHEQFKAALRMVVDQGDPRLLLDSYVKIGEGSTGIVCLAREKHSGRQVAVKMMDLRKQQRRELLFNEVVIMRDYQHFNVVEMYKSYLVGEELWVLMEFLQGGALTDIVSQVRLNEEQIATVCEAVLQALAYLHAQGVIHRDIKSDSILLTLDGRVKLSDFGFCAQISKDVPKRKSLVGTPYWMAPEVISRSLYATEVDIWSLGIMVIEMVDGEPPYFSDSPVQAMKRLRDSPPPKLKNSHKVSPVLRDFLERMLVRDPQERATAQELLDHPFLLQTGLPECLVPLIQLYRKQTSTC

One may read the inhibition as the change of the read-out against control, counted positive when it falls. In the case of `O=C(Nc1n[nH]c2cc(-c3ccccc3)ccc12)C1CC1`, the inhibition in test [1] is -4.61%; in test [2] it was 10.5%; in test [3], 46.5%; in test [4], 20.2%; in [5] it was 67.5%; in [6], 19.3%. The inhibition in [7] is 68.6%; in [8], 14%; in [9] it was 48.4%; in [10], 36.3%.
As to `COc1ccc2ncn(-c3cc(O[C@H](C)c4ccccc4Cl)c(C(N)=O)s3)c2c1`, the inhibition stood at 1.83% in test [1]; 1.19% in [2]; 2.26% in test [3]; 3.99% in test [4]; 9.15% in test [5]; 0.34% in [6]. Besides, the inhibition in [7] is 5.61%; in test [8], 2.81%; in test [9] it was 4.72%; in [10] it was 0.33%.
As for `Fc1ccc(-c2c(-c3ccncc3)nc3n2CCS3)cc1`, the inhibition in [1] was -5.03%; in test [2], 1.44%; in test [3] it was 4.74%; in test [4], 2.06%; in test [5] it was 3.54%; in test [6] it was -0.24%. Also, the inhibition came to 5.03% in test [7], 1.69% in [8], 4.11% in test [9] and 0.05% in test [10].
On to `O=C1NC(=O)C(c2cccc(Cl)c2)=C1Nc1ccc(Cl)c(C(=O)O)c1`, for which the inhibition in test [1] was -4.4%; in [2], 1.78%; in test [3] it was 3.24%; in test [4], 2.08%; in [5] it was 6.18%; in test [6], 2.29%. Besides, the inhibition came out at 5.05% in [7], 2.43% in [8], 4.98% in [9] and 1.3% in [10].
With `COc1cc2ncn(-c3cc(OCc4ccccc4C(F)(F)F)c(C(C)=O)s3)c2cc1OC`, the inhibition in test [1] is -3.04%; in [2] it was 1.66%; in test [3] it was 4.89%; in test [4], 4.51%; in [5], 5.12%; in test [6], 1.37%. For the same molecule, the inhibition is 6.24% in [7], 4.93% in test [8], 4.96% in test [9] and 1.88% in test [10].
Take `COc1cc(Nc2ncc(-c3ccccc3)o2)cc(OC)c1OC`: the inhibition in test [2] worked out at 5.32%; in test [3] it was 36.8%; in test [4] it was 12.7%; in test [5], 61.5%; in test [6], 14.3%; in [7], 61.2%. The inhibition came out at 11.2% in test [8], 57.7% in test [9] and 1.79% in [10].
With `NS(=O)(=O)c1ccc(N/N=C2\C(=O)Nc3ccc(C(=O)NCCCn4ccnc4)cc32)cc1`, the inhibition in [2] is 5.15%; in test [3], 10.9%; in test [4] it was 5.17%; in [5], 14.3%; in test [6], 0.91%; in test [7] it was 14.2%. The inhibition is 5.21% in test [8], 13.1% in [9] and 3.66% in test [10].
With `Cc1ccc(C(=O)NC2CCC2)cc1-c1ccc(C(=O)NCC2CC2)cc1`, the inhibition in test [1] is -6.65%; in test [2], 1.89%; in test [3], 1.67%; in test [4] it was 1.26%; in [5], 0.31%; in test [6] it was -0.23%. In addition, the inhibition in [7] was -0.39%; in [8], 0.6%; in test [9], 1.97%; in test [10], 0.82%.
`O=C1Nc2ccccc2/C1=C/Nc1ccc(-n2cncn2)cc1`: the inhibition in [2] stood at 1.9%; in [3], 9.03%; in [4] it was 2.67%; in [5], 13.3%; in [6], 1.55%; in test [7], 14.5%. The inhibition in test [8] is 3.88%; in test [9] it was 13.4%; in test [10], 3.25%.
For `COc1cc(N2CCN(C(C)C)CC2)ccc1Nc1nc(Nc2ccc(F)cc2C(=O)NC[C@@H](O)CO)c2cc[nH]c2n1`, the inhibition in [1] is -2.37%; in [2] it was 1.32%; in [3], 5.35%; in test [4], 2.98%; in [5] it was 5.65%; in test [6], 3.03%. Moreover, the inhibition in [7] stood at 5.84%; in test [8], 3.53%; in test [9], 4.72%; in [10] it was 2.48%.
With `C[C@@H](Oc1cc(-n2cnc3ccc(OCC4CCN(C)CC4)cc32)sc1C(N)=O)c1ccccc1Cl`, the inhibition in [1] was -3.14%; in test [2] it was 0.13%; in test [3], 4.51%; in test [4], 2.87%; in [5] it was 9.39%; in test [6], -0.56%. Further, the inhibition was 5.2% in test [7], 4.18% in test [8], 8.32% in test [9] and -2.27% in test [10].
Turning to `COc1ccc2cc(-c3c(-c4ccncc4)nc(-c4ccc(S(C)(=O)=O)cc4C)n3C)ccc2c1`, the inhibition is -3.99% in [1]; 2.69% in test [2]; 10.9% in test [3]; 5.32% in test [4]; 17.9% in [5]; 2.32% in test [6]. Further, the inhibition in test [7] came out at 18%; in test [8] it was 6.25%; in test [9], 22.4%; in test [10] it was 8.12%.
On to `CS(=O)(=O)CCNCc1cc(-c2cc3c(Nc4ccc(OCc5cccc(F)c5)c(Cl)c4)ncnc3s2)cs1`, for which the inhibition came to 2.18% in [2]; 4.04% in [3]; 4.45% in [4]; 5.71% in test [5]; 2% in test [6]; 5.07% in [7]. Also, the inhibition in test [8] worked out at 4.77%; in test [9], 6.1%; in [10], 4.15%.
Take `O=C1Nc2ccc(I)cc2C1=Cc1cc(Br)c(O)c(Br)c1`: the inhibition in [2] came out at 1.89%; in [3], 6.01%; in test [4], 4.06%; in test [5], 6.63%; in [6] it was 1%; in test [7], 4.74%. Besides, the inhibition is 3.44% in [8], 7.29% in [9] and 2.84% in test [10].
With `Fc1ccc(-c2ncn(C3CCNCC3)c2-c2ccnc(Oc3ccc(Oc4ccccc4)cc3)n2)cc1`, the inhibition in test [1] is -1.92%; in test [2] it was 1.84%; in [3], 2.14%; in [4] it was 2.93%; in test [5] it was 3.2%; in test [6], -0.2%. In addition, the inhibition came out at 0.05% in [7], 1.63% in test [8], 2.88% in test [9] and 0.61% in test [10].
Take `O=C(Nc1n[nH]c2cc(-c3cc(F)ccc3F)ccc12)C1CC1`: the inhibition was -0.43% in test [1]; 8.07% in [2]; 31.4% in test [3]; 13.8% in [4]; 52.2% in test [5]; 13% in test [6]. In addition, the inhibition in test [7] amounted to 53.8%; in test [8], 8.73%; in [9] it was 35.5%; in [10], 23.3%.
As to `Cc1nnc(-c2ccc(C)c(-c3ccc(C(=O)NCc4ccc(Cl)cc4)cc3)c2)o1`, the inhibition in test [2] was 2.64%; in [3], 6.05%; in [4] it was 3.3%; in [5], 11.6%; in test [6], -1.14%; in [7], 1.63%. For the same molecule, the inhibition in test [8] stood at 2.54%; in test [9], 4.45%; in [10] it was 2.23%.
